Holding throughout (test): PBM; 200 nM protein, PBS
Holding throughout (details): dsDNA, one strand shown

Test [1] addresses CRX (Homo sapiens, UniProt O43186 26-111).
The target in test [2] is CRX (Homo sapiens, UniProt O43186 26-111, E42D).
Test [3] has as its target MSX2 (Homo sapiens, UniProt P35548 130-214, R199I).
Test [4] addresses MSX2 (Homo sapiens, UniProt P35548 130-214).
The target in test [5] is MSX2 (Homo sapiens, UniProt P35548 130-214, F161Y).
In test [6] the target is CRX (Homo sapiens, UniProt O43186 26-111, R41L).
Test [7] deals with PITX2 (Homo sapiens, UniProt Q99697 72-157).
Test [8] addresses ALX3 (Homo sapiens, UniProt O95076 139-225, N203Q).
Test [9] has as its target ALX3 (Homo sapiens, UniProt O95076 139-225).
Test [10] has as its target ALX3 (Homo sapiens, UniProt O95076 139-225, L168Q).
Test [11] addresses ALX3 (Homo sapiens, UniProt O95076 139-225, L168V).
Test [12] addresses ALX3 (Homo sapiens, UniProt O95076 139-225, N203S).
In test [13] the target is PROP1 (Homo sapiens, UniProt O75360 56-141).
Test [14] addresses PROP1 (Homo sapiens, UniProt O75360 56-141, F88S).
For test [15], the target named is T1, NKX2-6 (Homo sapiens, UniProt A6NCS4 118-204).
T1 sequence: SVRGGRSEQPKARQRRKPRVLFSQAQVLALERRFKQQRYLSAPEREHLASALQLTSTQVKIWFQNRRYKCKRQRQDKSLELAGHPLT

Test [16] addresses T2, NKX2-6 (Homo sapiens, UniProt A6NCS4 118-204, F151L).
T2 sequence: T1 sequence with F34L

Where a chain is given by its changes, count along the chain named.

CRX (Homo sapiens, UniProt O43186 26-111, R41L), sequence (O43186 26-111 R41L): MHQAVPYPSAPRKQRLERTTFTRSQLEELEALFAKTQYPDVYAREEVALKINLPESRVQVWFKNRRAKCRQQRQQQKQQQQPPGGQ
CRX (Homo sapiens, UniProt O43186 26-111), sequence (O43186 26-111): as the sequence (O43186 26-111 R41L) above, with L16R counted along it
CRX (Homo sapiens, UniProt O43186 26-111, E42D), sequence (O43186 26-111 E42D): as the sequence (O43186 26-111 R41L) above, with L16R, E17D counted along it
MSX2 (Homo sapiens, UniProt P35548 130-214, F161Y), sequence (P35548 130-214 F161Y): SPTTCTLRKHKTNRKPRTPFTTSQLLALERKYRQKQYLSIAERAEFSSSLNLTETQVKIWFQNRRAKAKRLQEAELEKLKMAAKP
ALX3 (Homo sapiens, UniProt O95076 139-225, L168Q), sequence (O95076 139-225 L168Q): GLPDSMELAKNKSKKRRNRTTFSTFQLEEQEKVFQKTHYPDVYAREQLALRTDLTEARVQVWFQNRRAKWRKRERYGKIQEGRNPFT
ALX3 (Homo sapiens, UniProt O95076 139-225, L168V), sequence (O95076 139-225 L168V): as the sequence (O95076 139-225 L168Q) above, with Q30V counted along it
ALX3 (Homo sapiens, UniProt O95076 139-225), sequence (O95076 139-225): as the sequence (O95076 139-225 L168Q) above, with Q30L counted along it
ALX3 (Homo sapiens, UniProt O95076 139-225, N203Q), sequence (O95076 139-225 N203Q): as the sequence (O95076 139-225 L168Q) above, with Q30L, N65Q counted along it
MSX2 (Homo sapiens, UniProt P35548 130-214), sequence (P35548 130-214): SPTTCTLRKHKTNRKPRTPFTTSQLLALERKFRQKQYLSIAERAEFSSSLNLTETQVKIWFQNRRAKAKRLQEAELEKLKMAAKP
ALX3 (Homo sapiens, UniProt O95076 139-225, N203S), sequence (O95076 139-225 N203S): as the sequence (O95076 139-225 L168Q) above, with Q30L, N65S counted along it
PROP1 (Homo sapiens, UniProt O75360 56-141), sequence (O75360 56-141): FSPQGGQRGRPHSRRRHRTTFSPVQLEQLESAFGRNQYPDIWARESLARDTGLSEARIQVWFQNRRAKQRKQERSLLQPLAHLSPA
PROP1 (Homo sapiens, UniProt O75360 56-141, F88S), sequence (O75360 56-141 F88S): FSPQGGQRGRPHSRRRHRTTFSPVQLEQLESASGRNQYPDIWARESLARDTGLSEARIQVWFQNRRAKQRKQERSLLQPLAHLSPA
MSX2 (Homo sapiens, UniProt P35548 130-214, R199I), sequence (P35548 130-214 R199I): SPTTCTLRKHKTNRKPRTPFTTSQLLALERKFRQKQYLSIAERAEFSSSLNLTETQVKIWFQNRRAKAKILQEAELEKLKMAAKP

For CGGGGTGC, the binding signal is 8.16 upbm affinity estimate (log intensity, higher = more binding, comparable within an allelic series) in test [1]; 8.25 upbm affinity estimate (log intensity, higher = more binding, comparable within an allelic series) in [2]; 9.55 upbm affinity estimate (log intensity, higher = more binding, comparable within an allelic series) in [3]; 9.66 upbm affinity estimate (log intensity, higher = more binding, comparable within an allelic series) in test [4]; 9.67 upbm affinity estimate (log intensity, higher = more binding, comparable within an allelic series) in test [5]; 8.31 upbm affinity estimate (log intensity, higher = more binding, comparable within an allelic series) in [6].

On to CTTAATCC, for which the binding signal in test [1] is 13.7 upbm affinity estimate (log intensity, higher = more binding, comparable within an allelic series); in test [2], 13.8 upbm affinity estimate (log intensity, higher = more binding, comparable within an allelic series); in test [7], 13.5 upbm affinity estimate (log intensity, higher = more binding, comparable within an allelic series); in test [6], 13.5 upbm affinity estimate (log intensity, higher = more binding, comparable within an allelic series).

On to AGGTGCGG, for which the binding signal in [1] was 8.42 upbm affinity estimate (log intensity, higher = more binding, comparable within an allelic series); in test [2], 8.46 upbm affinity estimate (log intensity, higher = more binding, comparable within an allelic series); in [8] it was 7.78 upbm affinity estimate (log intensity, higher = more binding, comparable within an allelic series); in [9], 7.66 upbm affinity estimate (log intensity, higher = more binding, comparable within an allelic series); in test [10] it was 7.81 upbm affinity estimate (log intensity, higher = more binding, comparable within an allelic series); in [11], 7.75 upbm affinity estimate (log intensity, higher = more binding, comparable within an allelic series). In addition, the binding signal was 8.35 upbm affinity estimate (log intensity, higher = more binding, comparable within an allelic series) in test [6] and 7.79 upbm affinity estimate (log intensity, higher = more binding, comparable within an allelic series) in test [12].

For the sequence CTAATCTC, the binding signal in test [1] was 13 upbm affinity estimate (log intensity, higher = more binding, comparable within an allelic series); in test [2], 13 upbm affinity estimate (log intensity, higher = more binding, comparable within an allelic series); in [7], 12.6 upbm affinity estimate (log intensity, higher = more binding, comparable within an allelic series); in test [13], 8.84 upbm affinity estimate (log intensity, higher = more binding, comparable within an allelic series); in [14], 7.25 upbm affinity estimate (log intensity, higher = more binding, comparable within an allelic series); in test [6], 12.7 upbm affinity estimate (log intensity, higher = more binding, comparable within an allelic series).

As to GGATTAAA, the binding signal in test [1] was 13.5 upbm affinity estimate (log intensity, higher = more binding, comparable within an allelic series); in [2], 13.6 upbm affinity estimate (log intensity, higher = more binding, comparable within an allelic series); in [7] it was 13.3 upbm affinity estimate (log intensity, higher = more binding, comparable within an allelic series); in test [6], 13.4 upbm affinity estimate (log intensity, higher = more binding, comparable within an allelic series).

AGATTAAT: the binding signal in test [1] was 12.9 upbm affinity estimate (log intensity, higher = more binding, comparable within an allelic series); in test [2], 12.9 upbm affinity estimate (log intensity, higher = more binding, comparable within an allelic series); in test [7], 12.6 upbm affinity estimate (log intensity, higher = more binding, comparable within an allelic series); in test [6], 12.5 upbm affinity estimate (log intensity, higher = more binding, comparable within an allelic series).

Consider AATAATCC, for which the binding signal was 13.4 upbm affinity estimate (log intensity, higher = more binding, comparable within an allelic series) in test [1]; 13.4 upbm affinity estimate (log intensity, higher = more binding, comparable within an allelic series) in test [2]; 13 upbm affinity estimate (log intensity, higher = more binding, comparable within an allelic series) in [7]; 11.5 upbm affinity estimate (log intensity, higher = more binding, comparable within an allelic series) in test [4]; 11.3 upbm affinity estimate (log intensity, higher = more binding, comparable within an allelic series) in test [5]; 13.4 upbm affinity estimate (log intensity, higher = more binding, comparable within an allelic series) in [6].

Consider GGGGCTTA, for which the binding signal in test [1] is 12.8 upbm affinity estimate (log intensity, higher = more binding, comparable within an allelic series); in test [2] it was 12.7 upbm affinity estimate (log intensity, higher = more binding, comparable within an allelic series); in [7] it was 12.4 upbm affinity estimate (log intensity, higher = more binding, comparable within an allelic series).

For ACTAATCC, the binding signal was 13.6 upbm affinity estimate (log intensity, higher = more binding, comparable within an allelic series) in test [1]; 13.7 upbm affinity estimate (log intensity, higher = more binding, comparable within an allelic series) in test [2]; 13.4 upbm affinity estimate (log intensity, higher = more binding, comparable within an allelic series) in test [7]; 13.4 upbm affinity estimate (log intensity, higher = more binding, comparable within an allelic series) in test [6].

For the sequence CTCCGCGC, the binding signal in test [1] is 8.47 upbm affinity estimate (log intensity, higher = more binding, comparable within an allelic series); in test [2], 8.47 upbm affinity estimate (log intensity, higher = more binding, comparable within an allelic series); in [8], 7.75 upbm affinity estimate (log intensity, higher = more binding, comparable within an allelic series); in [9] it was 7.82 upbm affinity estimate (log intensity, higher = more binding, comparable within an allelic series); in test [10] it was 7.71 upbm affinity estimate (log intensity, higher = more binding, comparable within an allelic series); in [11] it was 7.69 upbm affinity estimate (log intensity, higher = more binding, comparable within an allelic series). For the same sequence, the binding signal in [6] is 8.43 upbm affinity estimate (log intensity, higher = more binding, comparable within an allelic series); in [12], 7.76 upbm affinity estimate (log intensity, higher = more binding, comparable within an allelic series).

GGGATTAA: the binding signal in test [1] was 13.7 upbm affinity estimate (log intensity, higher = more binding, comparable within an allelic series); in test [2] it was 13.8 upbm affinity estimate (log intensity, higher = more binding, comparable within an allelic series); in test [7], 13.6 upbm affinity estimate (log intensity, higher = more binding, comparable within an allelic series); in test [6], 13.7 upbm affinity estimate (log intensity, higher = more binding, comparable within an allelic series).

Take AGATTAAG: the binding signal in test [1] was 13.1 upbm affinity estimate (log intensity, higher = more binding, comparable within an allelic series); in test [2], 13 upbm affinity estimate (log intensity, higher = more binding, comparable within an allelic series); in test [7] it was 12.6 upbm affinity estimate (log intensity, higher = more binding, comparable within an allelic series); in test [6], 12.6 upbm affinity estimate (log intensity, higher = more binding, comparable within an allelic series).

As to CGTCTGTC, the binding signal in [1] was 8.37 upbm affinity estimate (log intensity, higher = more binding, comparable within an allelic series); in test [2], 8.33 upbm affinity estimate (log intensity, higher = more binding, comparable within an allelic series); in test [15] it was 9.53 upbm affinity estimate (log intensity, higher = more binding, comparable within an allelic series); in test [16], 9.5 upbm affinity estimate (log intensity, higher = more binding, comparable within an allelic series); in test [6], 8.42 upbm affinity estimate (log intensity, higher = more binding, comparable within an allelic series).

The record behind these values is paper PMC11006913.
